Most compounds without a hit are left out; they make up all but 12% or so of the library.
HP1b binding inh = blocks HP1-beta chromodomain binding to methylated histone tails | P83916 | AlphaScreen HP1-beta / biotin-H3K9me3 peptide binding | Potency, µM (top dose mostly 114 µM), actives largely listed as inhibitors | hit rate 0.56% among 390,000 | AID 540317; also: nearly all actives have a fitted effect of over 70% in size
Target sequence (P83916 whole entry, looked up): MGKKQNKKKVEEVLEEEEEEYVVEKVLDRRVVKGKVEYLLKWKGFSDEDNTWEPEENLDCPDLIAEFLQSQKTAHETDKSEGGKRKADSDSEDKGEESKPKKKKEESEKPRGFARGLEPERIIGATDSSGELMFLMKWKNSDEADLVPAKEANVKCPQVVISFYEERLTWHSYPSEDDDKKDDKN
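HP1-beta protein (50 nM final) preincubated 30 min at room temperature with biotinylated H3(1-18)K9me3 peptide (50 nM) in PBS pH 7.4, 0.01% Tween-20, then compound added for 30 min. AlphaScreen streptavidin donor/nickel chelate acceptor beads (10 ug/mL final), 30 min dark, luminescence read.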
TDP1 inh = inhibitors of human tyrosyl-DNA phosphodiesterase TDP1; hit rate 0.28% among 350,000; Q9NUW8; recombinant TDP1, AlphaScreen DNA substrate cleavage; Potency, µM (doses to about 130 µM), usual class: inhibitors; AID 485290; also: nearly all actives have a fitted effect of over 40% in size
Target sequence (Q9NUW8 whole entry, looked up): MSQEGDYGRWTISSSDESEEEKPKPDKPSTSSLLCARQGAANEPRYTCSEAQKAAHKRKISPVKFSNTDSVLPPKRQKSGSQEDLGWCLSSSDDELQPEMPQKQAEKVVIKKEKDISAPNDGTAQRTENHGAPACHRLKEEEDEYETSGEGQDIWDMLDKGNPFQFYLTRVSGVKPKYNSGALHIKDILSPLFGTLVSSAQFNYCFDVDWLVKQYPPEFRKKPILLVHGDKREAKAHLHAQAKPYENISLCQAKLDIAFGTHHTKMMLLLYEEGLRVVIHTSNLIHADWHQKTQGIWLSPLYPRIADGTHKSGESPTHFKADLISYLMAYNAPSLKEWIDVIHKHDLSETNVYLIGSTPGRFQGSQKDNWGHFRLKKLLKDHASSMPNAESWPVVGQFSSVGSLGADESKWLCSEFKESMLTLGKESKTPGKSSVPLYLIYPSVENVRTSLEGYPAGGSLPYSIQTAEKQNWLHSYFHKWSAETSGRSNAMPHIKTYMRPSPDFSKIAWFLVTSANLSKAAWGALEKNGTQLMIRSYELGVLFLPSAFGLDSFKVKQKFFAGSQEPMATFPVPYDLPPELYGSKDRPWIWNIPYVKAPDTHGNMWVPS
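Here, a 5' biotin and 3' phosphotyrosine-FITC DNA oligonucleotide reports Tdp1 activity: intact substrate bridges AlphaScreen beads, while cleavage leaves a 3' phosphate and drops signal. All incubations at room temperature.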
Sfp inh = Sfp phosphopantetheinyl transferase inhibition | Q9F4F7 | Biochemical Sfp PPTase activity, qHTS | Potency, µM, usual class: inhibitors | hit rate 3.5% among 310,000 | AID 1490;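 also: the enzyme is Sfp with the accession as filed and its product quenches rhodamine fluorescence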
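Step 1, compound plus 15 nM Sfp-PPTase, 15 min, room temperature. Step 2, add rhodamine-CoA (5 uM) and BHQ-2-YbbR (12.5 uM). Step 3, read 525/598 nm fluorescence at 0 and 30 min.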
G9a block = G9a (human) methyltransferase inhibition; Q96KQ7; G9a H3K9 monomethylation, AlphaScreen, 2 h; Potency, µM (top dose mostly 102 µM), most hits filed as inhibitors; hit rate 8.8% among 350,000; also: nearly all actives have a fitted effect of over 75% in size
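Quantitative HTS format: methyltransferase activity on a biotin-tagged H3K9 peptide is measured by AlphaScreen, using a rabbit anti-monomethyl-H3K9 antibody with streptavidin donor and anti-IgG acceptor beads. Final levels are 20 nM enzyme, 500 nM peptide, 20 uM SAM; 2 h RT.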
JMJD2A Tudor = blocks the human JMJD2A Tudor domain | AlphaScreen JMJD2A-Tudor / H3K4me3 peptide binding | Potency, µM (doses to about 114 µM), usual class: inhibitors | hit rate 4.4% among 390,000; also: nearly all actives have a fitted effect of over 50% in size
BAZ2B block = BAZ2B (human) inhibition; Q9UIF8; AlphaScreen BAZ2B-H3K14Ac peptide displacement; Potency, µM (highest dose often 114 µM), usual class: inhibitors; hit rate 4.4% among 360,000; AID 504333; also: nearly all actives have a fitted effect of over 60% in size
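In this displacement format the biotinylated H3(5-23) peptide acetylated at Lys14 serves as ligand at 50 nM, with BAZ2B at 50 nM in PBS pH 7.4 containing 0.01% Tween-20. Donor and acceptor beads are 10 ug/mL final.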
Each line names hits and unclear results; the compound was inactive in the other large screens; ! = a repeat was not active. Calls follow the shape of the dose curve; as a rule, active = well fitted curve in the direction sought with a large enough effect; inconclusive = small, poorly fitted or top-dose-only effect, or another doubt; inactive = no such curve, though single readings can be large; an effect the other way counts as inactive or inconclusive.

Cc1cccc(NC(=O)CN2C(=O)N/C(=C\c3ccc(-c4cccc(C(=O)O)c4)o3)C2=O)c1	Sfp inh 39.8µM, G9a block 44.7µM (no result: TDP1 inh)
Cc1ccc(-c2c(C#N)c(N)nc3c2CCCCCC3)o1	none
C#CCOCCOCCOCCNc1nc(N2CCN(C(=O)[C@H](C(C)C)n3cc(CCO)nn3)CC2)nc(N2CCN(C(=O)[C@H](CCCCN)n3cc(CCCC)nn3)CC2)n1	G9a block 28µM, BAZ2B block inconclusive
COc1ccc(CCNC(=O)C(=O)NCC(c2ccco2)S(=O)(=O)c2ccc(F)cc2)cc1 (centres undefined)	none (no result: Sfp inh)
COc1ccc(Nc2nc(N3CCOCC3)nc(N3CCOCC3)n2)c(OC)c1	none (no result: TDP1 inh)
Cc1ncc(COP(=O)(O)O)c(C=O)c1O	G9a block inconclusive (no result: HP1b binding inh, JMJD2A Tudor, BAZ2B block)
Cc1ccc(-c2nn(-c3ccccc3)cc2/C=C2\SC(=S)N(CC(=O)O)C2=O)cc1	Sfp inh 50µM, G9a block 35µM, JMJD2A Tudor 40µM, BAZ2B block 22µM
CSc1ccc(CCNC(=O)c2ccc3c(Cl)c4c(nc3c2)CCCC4)cc1	none (no result: Sfp inh)
O=C1NN(c2ccccc2)C(=O)/C1=C\c1ccccc1OCC(=O)N1CCOCC1	Sfp inh inconclusive, G9a block 45µM
CCOC(=O)c1cnc(-n2nc(C)cc2C)nc1NC	Sfp inh inconclusive, G9a block 45µM
CCN1CCN(c2ccc(NS(=O)(=O)c3c(C)nc4sccn4c3=O)cc2Cl)CC1	G9a block inconclusive (no result: Sfp inh)
O=C(C1=C(O)C(=O)N(c2ncccn2)C1c1ccc(Cl)cc1)c1ccco1 (centres undefined)	BAZ2B block 71µM (no result: G9a block)
COc1cc(C(=S)N2CCOCC2)cc(OC)c1OC	Sfp inh 50.1µM!, G9a block 39.8µM
Cc1ccc(S(=O)(=O)CCC(=O)OCC(=O)Nc2cc(S(=O)(=O)N3CCOCC3)ccc2C)cc1	G9a block inconclusive (no result: Sfp inh)
CCN1CCN(CC(O)COCCOc2ccc(Br)cc2)CC1 (centres undefined)	none
COc1ccc(C2Nc3ccccc3C(=O)N2Cc2ccccc2)cc1COc1cccc(C(F)(F)F)c1 (centres undefined)	none (no result: HP1b binding inh, Sfp inh, G9a block, BAZ2B block)
Cc1sc(-c2cccnc2)nc1OC(=O)C1CC1	Sfp inh inconclusive, G9a block 20µM
O=C(Nc1ccccc1N1CCCC1)c1ccc(Cl)cc1Cl	none
CC(C)CC1COC(=O)N1 (centres undefined)	none (no result: TDP1 inh, G9a block)
O=C(Oc1ccc(Cl)c2cccnc12)c1ccco1	G9a block inconclusive, BAZ2B block 50.1µM
CCCC1C2CN(C(C)=O)CC=C2C(C#N)=C(N)C1(C#N)C#N (centres undefined)	G9a block 14µM
CC(Sc1nnc(-c2ccc(Cl)cc2Cl)n1Cc1ccccc1)C(=O)Nc1nccs1 (centres undefined)	HP1b binding inh inconclusive, JMJD2A Tudor 79µM
O=C1N=C(N2CCOCC2)S/C1=C/c1ccc(-c2ccccc2Cl)o1	none
Cc1ccc(C(=O)Nc2nc3c(s2)CCCC3)o1	G9a block 56µM
COc1ccc(-c2nc(C)ncc2-c2ccccc2)c(O)c1	none (no result: TDP1 inh)
COc1ccc(N=Nc2cnc(C)nc2-c2ccccc2)cc1	G9a block 14µM, JMJD2A Tudor 40µM, BAZ2B block 20µM
Cn1c(C(=O)N2CCOCC2)cc2c(=O)n3ccccc3nc21	none
COc1ccc(NC(=O)CCNS(=O)(=O)c2ccc3c(c2)CCCC(=O)N3)cc1	none (no result: Sfp inh)
C#CCOCCOCCOCCNc1nc(N2CCN(C(=O)[C@H](CCC(=O)O)n3cc([C@@H](N)CC(N)=O)nn3)CC2)nc(N2CCN(C(=O)[C@H](CCC(=O)O)n3cc([C@@H](N)CC(N)=O)nn3)CC2)n1	JMJD2A Tudor 20µM (no result: Sfp inh, G9a block, BAZ2B block)
C/C(CC(=O)Nc1ccc([N+](=O)[O-])cc1)=N\NC(=O)c1ccccc1O	none (no result: TDP1 inh)
Cc1ccc(CNc2ccc(-c3nc(-c4ccco4)no3)cc2[N+](=O)[O-])cc1	none (no result: Sfp inh)
COc1cc2ccnc(Cc3cccc(OC)c3OC)c2cc1OC	JMJD2A Tudor 79µM
COc1cccc2sc(Nc3nc(-c4ccccn4)cs3)nc12	BAZ2B block 50.1µM (no result: HP1b binding inh, JMJD2A Tudor)
CC1=CC(=O)c2ccccc2C1=O	Sfp inh inconclusive, G9a block 8.9µM, BAZ2B block inconclusive
COc1ccc(C2CC(c3ccccc3)Oc3ccc(C(C)(C)C)cc32)cc1 (centres undefined)	none (no result: G9a block, BAZ2B block)
C#CCOCCOCCOCCNc1nc(N2CCOCC2)nc(N2CCN(C(=O)[C@H](CCCCN)n3cc(CCCC)nn3)CC2)n1	none (no result: TDP1 inh, Sfp inh, G9a block, BAZ2B block)
COc1ccccc1NC(=O)c1ccc(N)cc1	G9a block inconclusive
O=C(c1ccc(S(=O)(=O)N2CCCC2)cc1)N1CCN(c2cccc(Cl)c2)CC1	none
CCCCc1cn([C@@H](CCCCN)C(=O)N2CCNCC2)nn1	JMJD2A Tudor 56µM, BAZ2B block inconclusive
Cc1cccc(NC(=S)c2nc3ccccc3s2)c1	HP1b binding inh 28µM, JMJD2A Tudor 50µM, BAZ2B block 8.9µM (no result: G9a block)
O=C(CCSCc1ccccc1Cl)NCCc1ccccc1	none (no result: Sfp inh)
Cn1cc(-c2nc3cncnc3n(CCN)c2=O)c2ccccc21	none (no result: HP1b binding inh, TDP1 inh, JMJD2A Tudor, BAZ2B block)
O=C(NNc1nc(-c2ccccc2)cs1)c1cccs1	Sfp inh inconclusive, BAZ2B block inconclusive (no result: TDP1 inh)
O=C(O)CCC(=O)NNc1nc(-c2ccccc2)c2cc(Cl)ccc2n1	none (no result: TDP1 inh)
Nc1nc2c(c(=O)[nH]1)C(c1cccc3ccccc13)C1=C(N2)c2ccccc2C1=O (centres undefined)	Sfp inh 56.2µM, G9a block 35.5µM, JMJD2A Tudor inconclusive
COc1ccc(C(=O)N2CCC3(CC2)CN(c2ccccc2)C3)cc1	none (no result: HP1b binding inh, TDP1 inh, JMJD2A Tudor, BAZ2B block)
CC(C)C[C@@H](CO)NS(=O)(=O)c1cc(Cl)ccc1F	none (no result: TDP1 inh, Sfp inh, G9a block, BAZ2B block)
O=S(=O)(/N=S1\CC=CCN1S(=O)(=O)c1ccccc1)c1ccccc1 (centres undefined)	HP1b binding inh inconclusive (no result: TDP1 inh, Sfp inh, G9a block, BAZ2B block)
O=[N+]([O-])c1cc(C(F)(F)F)cc([N+](=O)[O-])c1N1CCCNCC1	G9a block inconclusive, JMJD2A Tudor inconclusive
CCOc1ccc(NC(=O)Cn2cc(C(=O)c3ccc(F)cc3)c(=O)c3cc4c(cc32)OCCO4)cc1	none (no result: Sfp inh)
CC(Sc1nnc(-c2ccc(O)cc2)o1)C(=O)Nc1cccc2ccccc12 (centres undefined)	G9a block 12.6µM

Screening results deposited in PubChem by National Center for Advancing Translational Sciences (NCATS).
